Experimental findings from PubChem BioAssay are described below.

Entries with a potency or affinity are not part of this list. The source made the active and inactive calls. Cut-off not given; nearly all actives show IC50 up to about 0.91 µM.

For this assay, the target named is Calcium-dependent protein kinase 4 (Plasmodium falciparum (isolate 3D7)) (UniProt Q8IBS5). The experiment in a line: PfCDPK4 kinase inhibitors, biochemical, TCAMS library (AID 1159588). Conditions: recombinant PfCDPK4, Kinase-Glo ATP depletion luminescence.
Chain of Calcium-dependent protein kinase 4 (Plasmodium falciparum (isolate 3D7)) (Q8IBS5 whole entry, looked up): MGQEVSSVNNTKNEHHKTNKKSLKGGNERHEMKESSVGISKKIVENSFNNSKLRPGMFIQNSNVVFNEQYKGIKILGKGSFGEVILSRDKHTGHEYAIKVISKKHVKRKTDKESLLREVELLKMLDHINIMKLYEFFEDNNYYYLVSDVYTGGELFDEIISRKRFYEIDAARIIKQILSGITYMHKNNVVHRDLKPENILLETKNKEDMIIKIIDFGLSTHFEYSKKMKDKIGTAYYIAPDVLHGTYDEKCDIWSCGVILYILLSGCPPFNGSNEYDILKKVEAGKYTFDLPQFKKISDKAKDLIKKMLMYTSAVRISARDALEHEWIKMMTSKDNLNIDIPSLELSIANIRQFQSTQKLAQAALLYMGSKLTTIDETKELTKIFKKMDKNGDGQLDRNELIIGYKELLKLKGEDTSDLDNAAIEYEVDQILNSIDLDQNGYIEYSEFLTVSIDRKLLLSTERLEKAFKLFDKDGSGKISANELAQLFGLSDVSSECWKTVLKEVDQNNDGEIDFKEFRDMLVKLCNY
Take `CC1(C)N=C(N)N=C(N)N1OCCc1ccc(N)cc1`: the result was inactive.
With `Cc1ccc(C(C(=O)Nc2ccc(N3CCNCC3)c(Cl)c2)c2ccccc2)cc1` (stereo not given), the outcome was inactive.
The entry for `Cc1ccc2[nH]c3ccccc3c(=O)c2c1` is “inactive”.
`COc1ccc2nccc(N3CCCN(CCNCc4ccc5c(n4)NC(=O)CS5)CC3)c2n1`: the outcome was inactive.
As to `O[C@@H](c1cccc2ccccc12)[C@@H]1CN(CCc2ccccc2)CC[C@@]1(O)c1ccccc1`, the outcome was inactive.
The entry for `CC(C)(C)c1cc(NC(=O)c2ccc(Cl)c([N+](=O)[O-])c2)cc(C(C)(C)C)c1` is “inactive”; for `Cc1cc(N[C@@H](Cc2ccccc2)C(=O)NCCOc2ccccc2)nc(NCCc2ccccc2)n1` it is “inactive”.
On to `N#Cc1ccc(N2CCN(Cc3ccc(-c4ccc(-c5nc6ccc(F)cc6[nH]5)s4)cc3)CC2)nc1`, for which the result was inactive.
The entry for `COc1ccc2nccc(NC(=O)C3(O)CCC(NCc4ccc5c(c4)NCCS5)CC3)c2n1` (stereo not given) is “inactive”.
The value for `Cc1cccc(-n2nc(C)c3c2NC(=O)CC3C(=O)c2ccc(Cl)s2)c1` (stereo not given) was “inactive”.
As for `COc1ccc(C=NNc2cc(C)nc3c(C)cccc23)c2ccccc12`, the result was inactive.
The value for `NC(=NCCCCC1CCCCC1)c1cccc(C(N)=NCCCCC2CCCCC2)n1` was “inactive”; that for `CC(C)c1ccc(CN2CCC(CNC(=O)c3cc(-c4cccc(Cl)c4)cs3)C2)cc1` (stereo not given) was “inactive”.
On to `OC1CCN(c2cc(-c3ccccn3)nc(-c3ccccn3)n2)CC1`, for which the result was inactive.
With `Cc1cc(N[C@@H](Cc2ccccc2)C(=O)Nc2ccccc2)nc(NCCc2ccccc2)n1`, the result was inactive.
With `CN1CCCC1CCNCc1cccc(-c2cnc(N(C)C3CCCCC3)nc2)c1` (stereo not given), the result was inactive.
On to `c1ccc(CN2CCCN(c3ccc4c(c3)CCN(Cc3ccc(-c5ncc[nH]5)cc3)CC4)CC2)cc1`, for which the result was inactive.
With `N#Cc1ccc(-c2ccc(C(=O)NCCCCN3CCC(c4ccc5c(c4OCC(N)=O)CCCC5)CC3)cc2)cc1`, the result was inactive.
The entry for `CC(C)CNCc1cccc(-c2cccc(CN(CCCN3CCN(C)CC3)C(=O)Nc3ccccc3)c2)c1` is “inactive”; for `O=C(NCCCCN1CCC(c2ccc3c(c2OCc2ccncc2)CCCC3)CC1)c1ccc(-c2ccc(C(F)(F)F)cc2)cc1` it is “inactive”; for `O=C(C=Cc1ccc(Br)cc1)N1CCC(CCN2CCC(c3c[nH]c4ccccc34)CC2)CC1` it is “inactive”.
The value for `CC(=O)c1c(Cc2ccccc2Cl)c[nH]c1C` was “inactive”; that for `CN(C)CCOc1cc(NC(=O)Nc2ccc(-c3ccccc3)cc2Cl)ccc1I` was “inactive”; that for `CCOc1ccccc1CCNCC1CCN(CC2CCCCC2)CC1` was “inactive”.
The entry for `c1ccc2c(c1)CN(CC1CC1)CC1(CCN(Cc3c[nH]c4cnccc34)CC1)O2` is “inactive”; for `O=C(Nc1ccccc1C(F)(F)F)Nc1nn(Cc2c(F)cccc2Cl)cc1Br` it is “inactive”; for `CN1CCN(c2ccnc3ccc(NC(=O)Nc4cccc5c(-c6ccncc6)cccc45)cc23)CC1` it is “inactive”.
On to `O=C(COc1cccc([N+](=O)[O-])c1)Nc1ccc(-c2nc3ccccc3[nH]2)cc1`, for which the result was inactive.
The value for `Cc1cccc2[nH]c(-c3ccc(-c4cccc(NC(=O)c5cnn6cccnc56)c4)cc3)nc12` was “inactive”.
The entry for `O=C(C=Cc1ccc(F)cc1)N1CCN(S(=O)(=O)c2ccc(Cl)cc2)CC1` is “inactive”.
`CCN(CC)c1ccc(C(=O)Cn2ccc(=N)cc2)cc1`: the outcome was inactive.
The entry for `COc1ccc2nc(C)cc(Nc3ccc(Oc4ccc5ccccc5c4Cl)c(Cl)c3)c2c1` is “inactive”.
The entry for `COc1cccc(NC(=O)Nc2ccc(Nc3nc(C)cc(N(C)C)n3)cc2)c1` is “inactive”.
The value for `CC(C)Cc1nc(N2CCOCC2)c2nnn(Cc3ccccc3)c2n1` was “inactive”; that for `O=C([C@@H]1CCCCN1c1ccc([N+](=O)[O-])c2ccccc12)N1CCN(c2ncccn2)CC1` was “inactive”; that for `CN1CCC(N2CCN(c3ccc4c(=O)nc(CCc5cccc(F)c5F)n(CC(=O)N(C)Cc5ccc(-c6ccc(C(F)(F)F)cc6)cc5)c4n3)CC2)CC1` was “inactive”.
On to `O=C(/C=C/c1ccc(Cl)c(Cl)c1)NCCCCCN1CCCC(C(=O)Nc2ccc(Cl)cc2)C1` (stereo not given), for which the outcome was inactive.
The entry for `COCCN1CCC(NCC(C)(C)c2nc(-c3ccc(Cl)c(O)c3)c(-c3ccncc3)[nH]2)CC1` is “inactive”.
The value for `CC(Nc1ncc(-c2ccsc2)c(-c2nccs2)n1)c1ccc2c(c1)OCCO2` (stereo not given) was “inactive”; that for `CC1CC(NCCCNc2cc(=O)c3ccccc3[nH]2)c2c1cc(Cl)c(Cl)c2Cl` (stereo not given) was “inactive”.
